# Experimental data: PMC4336329 (PLoS ONE, 2015)
# Hit rate of the full screen: of about 310,000 compounds, about 14,000 (4.5%) showed an effect of 50% or more. The effect is printed as a negative number. This is one part of a sample in which strong results are shown more often than they occur.
# Molecular target: human ether-à-go-go-related gene (hERG) potassium channel (human, UniProt Q12809)
# Test: primary screen, population patch clamp on CHO cells stably expressing hERG; higher = less effect of the substance
# 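Note: peak tail current of the secondary pulse compared with the same well before compound.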
# Sequence of human ether-à-go-go-related gene (hERG) potassium channel (Q12809 whole entry, looked up): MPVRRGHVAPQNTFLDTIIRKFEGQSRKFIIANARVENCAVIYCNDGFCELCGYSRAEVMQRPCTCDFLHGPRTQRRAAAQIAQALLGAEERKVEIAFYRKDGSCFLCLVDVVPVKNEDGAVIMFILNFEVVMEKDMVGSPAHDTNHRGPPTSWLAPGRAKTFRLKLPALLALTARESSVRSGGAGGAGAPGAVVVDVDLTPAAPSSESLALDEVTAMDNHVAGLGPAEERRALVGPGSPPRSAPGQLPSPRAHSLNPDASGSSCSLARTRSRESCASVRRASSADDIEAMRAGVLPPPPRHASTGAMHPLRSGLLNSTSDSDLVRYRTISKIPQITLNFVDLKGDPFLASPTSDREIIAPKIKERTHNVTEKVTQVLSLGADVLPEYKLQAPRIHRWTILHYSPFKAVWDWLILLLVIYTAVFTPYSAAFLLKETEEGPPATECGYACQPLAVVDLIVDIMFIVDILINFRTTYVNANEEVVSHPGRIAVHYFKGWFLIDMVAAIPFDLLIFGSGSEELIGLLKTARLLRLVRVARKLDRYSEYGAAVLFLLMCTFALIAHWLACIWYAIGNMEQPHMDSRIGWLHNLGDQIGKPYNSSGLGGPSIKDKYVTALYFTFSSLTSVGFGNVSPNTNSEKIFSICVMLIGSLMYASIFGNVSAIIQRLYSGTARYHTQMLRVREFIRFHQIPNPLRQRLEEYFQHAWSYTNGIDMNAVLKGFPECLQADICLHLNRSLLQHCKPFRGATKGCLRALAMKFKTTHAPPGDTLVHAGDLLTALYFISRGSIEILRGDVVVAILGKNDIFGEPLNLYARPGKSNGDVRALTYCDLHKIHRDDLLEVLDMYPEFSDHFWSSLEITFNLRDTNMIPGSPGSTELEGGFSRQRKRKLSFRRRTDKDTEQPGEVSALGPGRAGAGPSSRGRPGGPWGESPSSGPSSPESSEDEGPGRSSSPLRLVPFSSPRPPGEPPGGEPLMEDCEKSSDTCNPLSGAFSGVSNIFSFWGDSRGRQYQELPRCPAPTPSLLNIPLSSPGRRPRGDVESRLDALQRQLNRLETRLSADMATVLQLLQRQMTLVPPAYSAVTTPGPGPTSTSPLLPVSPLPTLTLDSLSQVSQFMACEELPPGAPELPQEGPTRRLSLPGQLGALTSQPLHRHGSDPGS
row,Compound,"hERG current change (%, negative = inhibition) at 10uM [%]"
1,COC(/C=C/Nc1ccc(C)cc1)=C(C#N)C#N,-38
2,Cc1ccc(C(=O)NC2CCN(Cc3ccccc3)CC2)cc1S(=O)(=O)N1CCOCC1,-30.2
3,COc1ccc(-c2ccc(=O)n(Cc3ccccc3)n2)cc1,-5.74
4,O=C(CNC(=O)c1ccco1)Nc1cccc(Cl)c1,-10.8
5,CCCCN=C(NNc1ccc(Br)cc1)C(=O)OCC,3.69
6,CC(C)=CCN1CCN(Cc2ccc(C#CC(C)(C)O)s2)CC1CCO (stereo not shown),-1.88
7,Cc1sc2ncnc(N3CCC(C(=O)Nc4ccc(Cl)cc4Cl)CC3)c2c1C,-7.65
8,O=C(N/N=C/c1cn(CC(=O)N2CCOCC2)c2ccccc12)c1cccnc1,16.3
9,Br.N=c1n(CC(=O)c2ccc([N+](=O)[O-])cc2)c2ccccc2n1Cc1ccc(Cl)cc1,-14.3
10,CCOc1ccccc1Nc1nnc(SC(C)C(=O)Nc2nc(-c3ccccc3)cs2)s1 (stereo not shown),1.46
11,CC(=O)OC1COC(n2c(O)c(N=NC(N)=S)c3ccccc32)C(OC(C)=O)C1OC(C)=O (stereo not shown),15.8
12,Cn1c(-c2ccccc2)cnc1NCc1ccccc1,-21.3
13,COC(=O)c1ccc(N2CCN(C)CC2)c(NC(=O)c2ccc(-c3ccc(Cl)cc3)o2)c1,7.11
14,CCC(=O)NC(c1ccc(OC)cc1)c1c(O)ccc2ccccc12 (stereo not shown),3.82
15,CC(C)(C)C(=O)N1CCN(c2ccc(Cl)cc2[N+](=O)[O-])CC1,-39.3
16,COc1ccc(NC(=O)CSc2ccc3nnc(-c4ccccn4)n3n2)cc1OC,-18.1
17,Cc1c(C(=O)N2CCCCCC2)c(S(=O)(=O)Nc2cccc(F)c2)c(C)n1C,9.56
18,Cc1cccc(C(=O)NCC(=O)NC(C)CCc2ccccc2)c1 (stereo not shown),-0.165
19,CC(=O)Nc1ccc(S(=O)(=O)Nc2cc(-c3ccccc3)nn2C)cc1,18.5
20,CCOC(=O)Cn1c(=O)n(Cc2ccco2)c(=O)c2ccc(C(=O)NCCc3ccccc3)cc21,-53.2
21,CCn1cc(/C=C/c2cc[n+](C)cc2)c2ccccc21.[I-],-56.1
22,N#C/C(=C/c1ccc(-c2ccccc2[N+](=O)[O-])o1)C(=O)NCCN1CCCCC1,-69.1
23,NC(=O)CSc1n[nH]c(-c2ccco2)n1,24

row,Compound,"hERG current change (%, negative = inhibition) at 10uM [%]"
1,CCOC(=O)c1cc(-c2ccccc2)nc2c1c(C)nn2-c1ccccn1,-6.42
2,O=C(NCCS(=O)(=O)N1CCN(c2ccccc2)CC1)C1CC(=O)N(c2ccc(F)cc2)C1 (stereo not shown),-1.02
3,CCOC(=O)c1sc2nc(C)nc(NCc3ccc(Cl)cc3)c2c1C,-80.6
4,CC(=O)c1c(C)[nH]c(C(=O)COC(=O)c2ccc3c(=O)n4c(nc3c2)CCC4)c1C,-0.297
5,O=C(C1CCC(CNS(=O)(=O)c2ccccc2)CC1)N1CCCCC1 (stereo not shown),-1.89
6,Cc1ccc(/C=C2/Sc3ccc(C(=O)N4CCC5(CC4)OCCO5)cc3NC2=O)cc1,16.1
7,COCCNC(C(=O)Nc1ccc(C)cc1[N+](=O)[O-])c1ccccc1 (stereo not shown),-6.29
8,Cc1c(C)n(Cc2ccccc2)c2ccc(C(=O)NCCN3CCOCC3)cc12,-3.43
9,CC(C)CCNC(=O)C(c1ccncc1)N(C(=O)Cn1nnc(-c2ccc(F)cc2)n1)c1ccccc1F (stereo not shown),-24.2
10,Cc1ccc(C(=O)N2CCN(c3ccc(F)cc3)CC2)cc1S(=O)(=O)N1CCCCC1,-54
11,CCCCCn1c(CCCNC(=O)CC)nc2ccccc21,-65.9
12,CCN(CC(=O)NCc1ccc(Cl)cc1)C(=O)c1cnc(Cl)c(Cl)c1,5.29
13,CCS(=O)(=O)N1CCN(Cc2c[nH]c3ccccc23)CC1.O=C(O)C(=O)O,5.44
14,Cc1cccc(N2CCN(Cc3nc(-c4ccc(F)cc4F)oc3C)CC2)n1,-41.3
15,Cc1ccc(N(CC(=O)N2CCCCCC2)S(=O)(=O)c2ccccc2)cc1,-25.3
16,COc1ccc(N2CCOCC2)c(NC(=O)c2ccco2)c1,-73.1
17,N#CCC(=O)NNC(=S)NC(=O)C(c1ccccc1)c1ccccc1,5.41
18,Cc1cc(S(=O)(=O)Nc2ccc(C(=O)NCC(c3ccco3)N3CCCC3)cc2)ccc1F (stereo not shown),-50.6
19,Cc1sc2ncnc(N3CCC(C(=O)NNC(=O)c4ccc(F)cc4)CC3)c2c1C,-21.9
20,O=C1CCCN1c1cc(Cl)ccc1Cl,2.17
21,CCOC(=O)C1(CCCc2ccccc2)CCN(Cc2nccn2CC)CC1,-74
22,O=C(Cn1c(C(=O)NCCCN2CCOCC2)cc2sccc21)c1ccccc1,-16.5
23,O=C(c1ccc(NS(=O)(=O)c2cccc3cccnc23)cc1)N1CCCCC1,12
